The nature of assay [1]: qHTS for differential inhibitors of proliferation of Plasmodium falciparum line D10 (AID 1877).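 Note: parasites grown with compound for 72 h before DNA staining.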 In general terms: qHTS replaces the single test concentration by a dilution series.
The nature of assay [2]: qHTS for differential inhibitors of proliferation of Plasmodium falciparum line Dd2 (AID 1882). Note: series mostly up to about 29 µM; nearly all actives have a fitted effect of over 65% in size. Conditions: Potency: Plasmodium falciparum Dd2 proliferation inhibition. In short, it runs like this:
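SYBR Green DNA fluorescence (ex 485, em 535 nm) after overnight lysis quantifies parasite growth; compound exposure lasted 72 h at 37 C on infected red cells at 2.5% hematocrit, 0.3% parasitemia (final). Artemisinin 0.29 uM and vehicle wells define normalization.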

A short description of assay [3]: qHTS for differential inhibitors of proliferation of Plasmodium falciparum line W2 (AID 1883).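 Note: parasites grown with compound for 72 h before lysis and staining.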 Note: potency is the fitted concentration of half-maximal effect. As to conditions: Potency: Plasmodium falciparum W2 proliferation inhibition.
The nature of assay [4]: qHTS for differential inhibitors of proliferation of Plasmodium falciparum line HB3 (AID 1886).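 Note: parasites grown with compound for 72 h before SYBR Green readout.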 Conditions: Potency: Plasmodium falciparum HB3 proliferation inhibition.
Assay [5] is described as follows: qHTS Assay for Modulators of Human Peripheral Myelin Protein 22 (PMP22) Expression/Activity (AID 1967; active = well fitted curve in the direction sought with a large enough effect in the signal ratio; the % refers to the signal ratio). In short, it runs like this:
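Readout is the corrected green/red luminescence ratio after 24 h compound exposure, normalised to untreated cells (0%). Engineered MSC80 mouse Schwann cells express green luciferase from the mouse Pmp22 promoter and red luciferase from EF-alpha as internal control.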

The target of assay [6] is Ferritin light chain (Equus caballus) (UniProt P02791). Put plainly: qHTS Validation Assay for Identification of Novel General Anesthetics (AID 2323). Note: series mostly up to about 77 µM. The essentials:
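Competitive displacement of the profluorescent anesthetic 1-AMA (50% saturated, PBS) from 10 uM apoferritin, 10 min, room temperature. Activity is normalized 380/535 nm fluorescence; concentration-response fitted with a four-parameter Hill equation.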

Assay [7] has as its target ATP-dependent DNA helicase Q1 (Homo sapiens) (UniProt P46063). Put plainly: qHTS Validation Assay for Inhibitors of RecQ-Like Dna Helicase 1 (RECQ1) (AID 2353). In short, it runs like this:
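RECQ1T1 50 nM; forked duplex (20 bp + 30-nt ss tails) 200 nM, ATP 2 mM final; pH 8.0, 2 mM MgCl2, 2.5 ug/ml poly(dI-dC); 15 min compound preincubation; discontinuous kinetic read over 2 h at RT.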

Assay [8] concerns the target RecQ-like DNA helicase BLM (Homo sapiens) (UniProt P54132). Put plainly: qHTS Validation Assay for Inhibitors of Bloom's syndrome helicase (BLM) (AID 2364). In short, it runs like this: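 Forked 20-bp duplex substrate (200 nM, TAMRA/BHQ-2) plus 2 mM ATP added after 15 min compound preincubation with 50 nM enzyme, pH 8.0, poly(dI-dC) 2.5 ug/ml. Strand separation followed by fluorescence (525/598 nm) over 2 h, normalized to enzyme-free and DMSO controls.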

Assay [9] addresses Lysosomal alpha-glucosidase (Homo sapiens) (UniProt P10253). Put plainly: Confirmation of Inhibitors and Activators of Purified Human alpha-Glucosidase (AID 2115; active = well fitted curve in either direction with a large enough effect). Conditions: purified human GAA enzyme activity. An excerpt: NIH Chemical Genomics Center [NCGC]
NIH Molecular Libraries Probe Production centers Network [MLPCN]
Assay Submitter (PI): Wei Zheng
Alpha-glucosidase is responsible for hydrolysis of terminal, non-reducing 1,4-linked alpha-D-glucose residues with release of alpha-D-glucose. It is a lysosomal hydrolase that is required for the degradation of a small percentage (1-3%) of cellular glycogen in human. Deficiency of this enzyme results in glycogen-storage disease type II (GSDII), also referred to as Pompe disease, an autosomal recessive disorder. Structurally normal glycogen is accumulated in lysosomes and cytoplasm in affected patients, primarily in muscle tissues. Excessive glycogen storage within lysosomes may interrupt normal functioning of other organelles and leads to cellular injury. In turn, this leads to enlargement and dysfunction of the entire organ involved (eg, cardiomyopathy and muscle weakness). […]
This is a fluorogenic enzyme assay with 4-methylumbelliferyl-alpha-D-[…] as the substrate and human […] as the enzyme preparation. […] 4-methyllumbelliferone, can be excited at 365 nm and emits at 440 nm which can be detected by a standard fluorescence plate reader. […] The AC50 values were determined from concentration-response data modeled with the standard Hill equation. […]
(6) Detect the assay plate in a ViewLux plate reader (PerkinElmer) with Ex=365 nm and Em=440nm. […]

Inconclusive results are not listed. Active and inactive are the calls of the source. Unless noted, calls come from the whole dose curve; as a rule, active = well fitted curve in the direction sought with a large enough effect; inconclusive = small, poorly fitted or top-dose-only effect, or another doubt; inactive = no such curve, though single readings can be large; an effect the other way counts as inactive or inconclusive.

Data on 26 compounds can be found in PubChem BioAssay (NCATS).

Ferritin light chain (Equus caballus), sequence (P02791 2-175 limits assumed): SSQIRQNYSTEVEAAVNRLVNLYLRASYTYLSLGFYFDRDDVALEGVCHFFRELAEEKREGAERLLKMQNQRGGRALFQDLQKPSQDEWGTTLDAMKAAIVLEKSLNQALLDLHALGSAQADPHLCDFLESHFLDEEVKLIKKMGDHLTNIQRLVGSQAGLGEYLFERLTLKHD
RecQ-like DNA helicase BLM (Homo sapiens), sequence (P54132 whole entry, looked up): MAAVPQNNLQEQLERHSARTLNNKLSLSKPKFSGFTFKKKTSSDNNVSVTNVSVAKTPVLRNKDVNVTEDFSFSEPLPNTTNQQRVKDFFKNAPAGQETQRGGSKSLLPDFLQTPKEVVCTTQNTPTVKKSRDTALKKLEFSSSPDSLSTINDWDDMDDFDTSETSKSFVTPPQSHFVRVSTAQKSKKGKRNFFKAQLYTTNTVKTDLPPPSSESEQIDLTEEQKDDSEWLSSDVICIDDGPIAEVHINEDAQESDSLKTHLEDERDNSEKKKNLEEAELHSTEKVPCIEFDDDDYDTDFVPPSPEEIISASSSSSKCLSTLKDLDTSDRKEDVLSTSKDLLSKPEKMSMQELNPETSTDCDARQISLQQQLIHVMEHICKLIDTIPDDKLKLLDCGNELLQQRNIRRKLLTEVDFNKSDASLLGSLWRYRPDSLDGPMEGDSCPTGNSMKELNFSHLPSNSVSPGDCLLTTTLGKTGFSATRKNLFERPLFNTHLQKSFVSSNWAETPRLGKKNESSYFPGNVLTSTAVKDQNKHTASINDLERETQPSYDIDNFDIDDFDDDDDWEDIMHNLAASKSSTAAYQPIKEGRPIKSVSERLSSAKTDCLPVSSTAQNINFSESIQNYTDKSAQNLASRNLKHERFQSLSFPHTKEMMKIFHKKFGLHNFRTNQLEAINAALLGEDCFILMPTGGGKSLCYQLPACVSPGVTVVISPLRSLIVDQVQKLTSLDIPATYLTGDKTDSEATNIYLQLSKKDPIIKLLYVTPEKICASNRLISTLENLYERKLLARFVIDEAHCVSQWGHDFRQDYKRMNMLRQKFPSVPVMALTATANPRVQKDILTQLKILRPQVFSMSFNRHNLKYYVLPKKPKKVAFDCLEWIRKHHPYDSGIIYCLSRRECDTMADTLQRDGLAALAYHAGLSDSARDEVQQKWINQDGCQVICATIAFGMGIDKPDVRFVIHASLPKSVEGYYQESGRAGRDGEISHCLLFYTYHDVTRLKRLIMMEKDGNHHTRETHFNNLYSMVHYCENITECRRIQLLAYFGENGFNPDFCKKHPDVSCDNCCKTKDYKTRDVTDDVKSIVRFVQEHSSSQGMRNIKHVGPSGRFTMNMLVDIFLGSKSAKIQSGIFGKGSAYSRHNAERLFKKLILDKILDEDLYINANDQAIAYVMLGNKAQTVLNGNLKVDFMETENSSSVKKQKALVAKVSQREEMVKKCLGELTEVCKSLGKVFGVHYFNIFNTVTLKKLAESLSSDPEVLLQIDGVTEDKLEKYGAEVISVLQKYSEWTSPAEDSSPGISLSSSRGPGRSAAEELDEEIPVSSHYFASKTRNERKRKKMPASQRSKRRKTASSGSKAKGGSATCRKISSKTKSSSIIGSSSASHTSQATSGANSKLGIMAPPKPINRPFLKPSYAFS
ATP-dependent DNA helicase Q1 (Homo sapiens), sequence (P46063 whole entry, looked up): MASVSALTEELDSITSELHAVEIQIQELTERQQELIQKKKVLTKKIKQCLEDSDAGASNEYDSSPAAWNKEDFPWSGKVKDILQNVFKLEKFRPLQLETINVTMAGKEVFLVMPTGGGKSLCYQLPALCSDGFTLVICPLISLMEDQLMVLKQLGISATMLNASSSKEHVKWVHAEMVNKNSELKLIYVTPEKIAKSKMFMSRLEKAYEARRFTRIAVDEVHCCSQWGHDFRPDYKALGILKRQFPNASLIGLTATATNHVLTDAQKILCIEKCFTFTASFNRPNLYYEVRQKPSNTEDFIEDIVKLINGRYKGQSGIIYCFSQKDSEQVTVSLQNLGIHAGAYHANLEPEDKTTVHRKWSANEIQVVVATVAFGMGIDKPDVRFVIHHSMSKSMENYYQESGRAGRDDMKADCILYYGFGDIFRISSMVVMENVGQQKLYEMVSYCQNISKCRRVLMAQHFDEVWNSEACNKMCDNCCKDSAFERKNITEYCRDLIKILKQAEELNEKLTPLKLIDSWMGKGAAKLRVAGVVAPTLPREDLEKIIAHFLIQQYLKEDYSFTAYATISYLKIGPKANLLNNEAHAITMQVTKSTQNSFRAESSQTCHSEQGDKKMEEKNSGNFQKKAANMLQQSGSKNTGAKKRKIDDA

`CNc1cc(NS(=O)(=O)c2ccc(N)cc2)nc(NC)n1`: the Potency result in assay [1], in [2], in [3], in assay [4], in assay [6] and in assay [7] was “inactive” throughout. The result in assay [5] was inactive.
Consider `CCN(CC)CCOC(=O)c1cc(Cl)c(N)cc1OC`, for which the Potency result in [1], in assay [2], in [3], in assay [4], in assay [6] and in assay [7] was “inactive” each time. Also, the Potency entry in assay [8] is “inactive”. Moreover, the result in assay [5] was inactive.
In the case of `CC(=O)N[C@@H](Cc1c[nH]c2ccccc12)C(=O)OCc1cc(C(F)(F)F)cc(C(F)(F)F)c1`, the Potency result in assay [1], in assay [2], in assay [3], in assay [4] and in assay [7] was “inactive” in each case. Besides, the outcome in assay [5] was inactive.
With `CCCCCC(O)CCCC(=O)O` (stereo unspecified), the Potency result in assay [1], in assay [2], in assay [3], in assay [4], in assay [6] and in assay [7] was “inactive” throughout. In assay [8], the Potency entry is “inactive”. Besides, the compound was called inactive in assay [5].
Consider `CC1C(=O)N(C)C(=O)c2nc[nH]c21` (stereo unspecified), for which the Potency entry in [1], in assay [2], in assay [3], in assay [4], in assay [6] and in [7] was “inactive” each time. The compound was called inactive in [5].
With `N[C@H](C(=O)O)c1cc(O)cc(O)c1`, the Potency result in assay [1], in assay [2], in assay [3], in assay [4], in [6] and in [7] was “inactive” each time. The call in [5] was inactive.
With `N=C(N)c1ccc(N)cc1`, the Potency entry in assay [1], in assay [2], in assay [4], in [6], in [7] and in assay [8] was “inactive” throughout. The Potency in assay [3] was 14.1 µM (active). In addition, the outcome in assay [5] was inactive.
Consider `CSC(N)=NCCC[C@H](N)C(=O)O`, for which the Potency entry in [1], in assay [2], in assay [3], in [4], in assay [6] and in [7] was “inactive” each time. Besides, the Potency result in [8] is “inactive”. In assay [5], the outcome was inactive.
In the case of `CC[N+](CC)(CC)CC(=O)Nc1c(C)cccc1C`, the Potency result in [1], in assay [2], in assay [3], in [4], in [6] and in assay [7] was “inactive” each time. Besides, the compound was called inactive in assay [5].
Consider `CNc1ncnc2c1ncn2[C@H]1C[C@H](OP(=O)(O)O)[C@@H](COP(=O)(O)O)O1`, for which the Potency entry in [1], in [2], in assay [3], in [4], in [6] and in [7] was “inactive” in each case. Also, in [5], the result was inactive.
For the compound `NC1(C(=O)O)CCCCC1`, the Potency entry in assay [1], in [2], in assay [3], in [4] and in [7] was “inactive” each time. Besides, the compound was called inactive in [5].
With `O=C(O)c1cccnc1C(=O)O`, the Potency entry in assay [1], in [2], in [3], in [4], in assay [6] and in [7] was “inactive” throughout. In addition, the result in [5] was inactive.
Regarding `N=C(N)c1ccccc1`, the Potency result in assay [1], in assay [2], in assay [3], in [4], in assay [6] and in assay [7] was “inactive” in each case. The compound was classed as inactive in assay [5].
Turning to `O=C(O)C1CN(CCCP(=O)(O)O)CCN1` (stereo unspecified), the Potency entry in [1], in assay [2], in assay [3], in assay [4], in [6] and in [8] was “inactive” throughout. The result in assay [5] was inactive.
As for `N[C@@H](Cc1ccc(O)c(I)c1)C(=O)O`, the Potency entry in assay [1], in [2], in assay [3], in assay [4], in [6] and in [7] was “inactive” throughout. In addition, in assay [5], the call was inactive.
As for `CCCc1c(OCCCOc2ccc(OCC(=O)O)cc2)ccc(C(C)=O)c1O`, the Potency entry in [1], in assay [2], in assay [3], in [4], in assay [6] and in assay [7] was “inactive” each time. Further, in assay [5], the result was inactive.
As for `NS(=O)(=O)c1cccc2c1c([N+](=O)[O-])cc1nc(O)c(O)nc12`, the Potency entry in assay [1], in assay [2], in [4], in assay [6] and in assay [7] was “inactive” each time. The Potency in assay [3] was 11.2 µM (active). The result in [5] was inactive.
For `C[C@@]1(C2CCCC2)Cc2cc(OCC(=O)O)c(Cl)c(Cl)c2C1=O`, the Potency result in assay [1], in [2], in assay [3], in [4], in [6] and in assay [7] was “inactive” throughout. Also, the result in assay [5] was inactive.
As to `CC(C)(C)NCC(O)COc1cccc2[nH]c(=O)[nH]c12` (stereo unspecified), the Potency entry in [1], in assay [2], in assay [3], in assay [4], in assay [6] and in [7] was “inactive” each time. In addition, the Potency result in assay [8] was “inactive”. For the same compound, in assay [5], the outcome was inactive.
Take `NC1(C(=O)O)CCc2cc(C(=O)O)ccc21` (stereo unspecified): the Potency entry in assay [1], in assay [2], in assay [3], in assay [4] and in [7] was “inactive” each time. Also, the compound was classed as inactive in assay [5].
`NCCS(=O)O`: the Potency result in assay [1], in [2], in [3], in assay [4] and in assay [7] was “inactive” each time. The call in assay [5] was inactive.
As for `NC(C(=O)N[C@@H]1C(=O)N2C(C(=O)O)=C(Cl)CS[C@H]12)c1ccccc1` (stereo partly specified), the Potency result in assay [1], in assay [2], in assay [3], in assay [4], in [6] and in assay [7] was “inactive” in each case. In addition, the compound was called inactive in assay [5].
Take `O=C(O)[C@H]1NCCC[C@H]1C(=O)O`: the Potency entry in [1], in [2], in [3], in assay [4], in assay [6] and in assay [7] was “inactive” each time. In addition, in assay [5], the compound was called inactive.
`O=C(O)C1=CCNCC1`: the Potency result in [1], in [2], in assay [3], in assay [4], in [6] and in assay [7] was “inactive” throughout. Besides, in assay [5], the compound was called inactive.
In the case of `CC(=O)C(C)=O`, the Potency result in assay [1], in assay [2], in assay [3], in assay [4], in assay [6] and in assay [7] was “inactive” each time. Moreover, in assay [8], the Potency entry was “inactive”. The outcome in [5] was inactive.
As to `OC[C@H]1NC[C@@H](O)[C@@H]1O`, the Potency entry in assay [1], in [2], in assay [3], in assay [4], in [6] and in assay [7] was “inactive” each time. Besides, the Potency entry in assay [8] was “inactive”. Besides, the outcome in assay [5] and in assay [9] was inactive.
